Experimental data as given in PubChem BioAssay (NCI).
About 79,000 compounds went through this panel and 15% of them were active in at least one assay; those are over-represented in the sample as a whole. A number with no mark means an inactive call. The source made the active and inactive calls. No stated cut-off is given here; in the data, active means growth inhibition above about 70%; inactive means the rest. *1 amine or outer side, *2 acyl side, *3 side chain or, on linkers, in order; H or OH if unused. Where a SMILES comes first, the peptide text is derived from it. Bridges are numbered along the chain shown (N, C = ends). Roman numbers before positions name the chains, in order. [ ]: non-standard residue; d: D form. Actinocin(1to9) = Cc1c2oc3c(C)ccc(C(=O)[*:2])c3nc-2c(C(=O)[*:1])c(N)c1=O; NMeV = CN[CH](C(=O)O)C(C)C; Aze = O=C(O)[CH]1CCN1; Sar = CNCC(=O)O

How the values were obtained:
[1] = NCI Yeast Anticancer Drug Screen. Data for the rad50 strain (AID 155);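 further: 0% = growth of vehicle-only cultures of the same strain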; details: S. cerevisiae rad50 strain growth inhibition; at 50.0 µM; hits give high values
How it was run: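 DNA repair mutant yeast, compound exposure, growth read-out; inhibition is taken relative to vehicle.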

[2] = NCI Yeast Anticancer Drug Screen. Data for the mec2-1 strain (AID 157); details: S. cerevisiae mec2-1 strain, at 50.0 µM, hits give high values
How it was run: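 Mutant yeast (mec2-1) grown with compound; growth inhibition relative to vehicle control reported.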

[3] = NCI Yeast Anticancer Drug Screen. Data for the sgs1 mgt1 strain (AID 161);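 further: 0% = growth of cultures given vehicle only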; details: S. cerevisiae sgs1 mgt1 strain, at 50.0 µM, hits give high values
How it was run: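 Yeast cells carrying a defined DNA-repair defect were exposed to test compounds. Growth inhibition was measured relative to vehicle-treated controls.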

[4] = NCI Yeast Anticancer Drug Screen. Data for the cln2 rad14 strain (AID 165);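 further: 0% = growth equal to vehicle treated cultures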; details: S. cerevisiae cln2 rad14 strain, at 50.0 µM, hits give high values
How it was run: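 Readout is yeast growth inhibition versus vehicle-treated controls, using a strain with cln2 and rad14 alterations exposed to compound.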

[5] = NCI Yeast Anticancer Drug Screen. Data for the bub3 strain (AID 167); details: S. cerevisiae bub3 mutant strain, at 50.0 µM, hits give high values
How it was run: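 In this screen, a yeast mutant lacking normal mitotic checkpoint function is challenged with compound. Relative growth versus vehicle gives the inhibition value.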

[6] = NCI Yeast Anticancer Drug Screen. Data for the mlh1 rad18 strain (AID 175); details: S. cerevisiae mlh1 rad18 strain growth inhibition; at 50.0 µM; hits give high values
How it was run: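 Genetically defined yeast (DNA repair-deficient) exposed to compounds; growth inhibition determined relative to vehicle.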

| Compound | growth inhibition [1] | growth inhibition [2] | growth inhibition [3] | growth inhibition [4] | growth inhibition [5] | growth inhibition [6] |
| --- | --- | --- | --- | --- | --- | --- |
| O=C(Oc1ccn(C2OC(CO)C(O)C2O)c(=O)c1)C12CC3CC(CC(C3)C1)C2 (stereo not drawn) | 36.1% | 11.6% | 25.2% | 25.4% | 0.95% | 36.2% |
| Cc1ccc2c(c1)C(O)(CC(=O)c1ccccc1)C(=O)N2 (stereo not drawn) | 35.4% | 0.55% | 7% | -47.9% | -6.6% | 1.35% |
| O=C(CCC(NC(=O)OCc1ccccc1)C(=O)OCc1ccccc1)Nc1cccc(OCc2ccccc2)c1 (stereo not drawn) | -16.2% | -18.1% | -1.15% | -23.6% | -20% | -27.4% |
| CCCC1(C)COC(/C=C/c2ccccc2)OC1 (stereo not drawn) | 6.85% | -9.7% | -8.3% | -1.85% | -8.2% | 8.4% |
| NCc1ccc(C(=O)O)cc1 | -30.2% | -8.9% | -28% | -68.7% | -13% | -14.6% |
| Clc1ccc(OCC(COc2ccc(Cl)cc2)(COc2ccc(Cl)cc2)COc2ccc(Cl)cc2)cc1 | -0.75% | 2.75% | -4.8% | 5.9% | -4.45% | 0.7% |
| Cc1cc(O)c(Br)cc1C | 5.35% | -33% | 9.15% | -5.45% | 0.2% | -9.45% |
| CC(CC[C@@]1(C)C(=O)CCC2O[C@]21C)[C@H]1C[C@@H](c2ccoc2)OC1=O (stereo partly drawn) | 9.05% | -31.8% | -5.4% | -15.8% | -4.8% | -70.9% |
| O=C(O)C1COCOC1c1ccccc1 (stereo not drawn) | -1.6% | -10.3% | 3% | -14.9% | -4.05% | 6.9% |
| NC1=Nc2cc(C(F)(F)F)ccc2Sc2nc3ccccc3n21 | 4% | -15.8% | 20.1% | 13.2% | 22.4% | 5.65% |
| Oc1ccc(Cl)cc1C=Nc1cnc2ccccc2c1 | -14.6% | 24.9% | 1.95% | -10.9% | 9.1% | 17.4% |
| CN(C)CCCN1c2ccccc2Sc2cnccc21 | 7.6% | -8.2% | -0.2% | -0.05% | -1.45% | 15.3% |
| CC(C)CCC(C)c1ccncc1 (stereo not drawn) | 11.7% | 0.4% | -7.05% | -6.5% | 3.35% | 0.45% |
| CSC(SC)[P+](c1ccccc1)(c1ccccc1)c1ccccc1 | 94.1% (active) | 93.9% (active) | 90.7% (active) | 93.5% (active) | 91.2% (active) | 93.5% (active) |
| N#C/C(=C\c1ccc(Cl)cc1)C(=O)N/N=C/c1ccc(Cl)cc1 | 24.6% | 27.1% | 33% | 1.35% | 5.75% | 27.9% |
| CCCCCCCCCCCCCCCCCC(C)O (stereo not drawn) | -8.7% | -13.2% | -1.05% | 1.85% | -10.4% | -10.8% |
| CCOC(=O)NC(CCl)NC(=O)OCC | -11.7% | -5.6% | -2.05% | -77% | 6.4% | -35.5% |
| ClCc1ccc(CCc2ccc(CCl)cc2)cc1 | 17.9% | -17.9% | 22.6% | -44.9% | 16.3% | 8.15% |
| CCN(CC)C(=S)Oc1cc(C)nc(SCC(=O)c2ccc(Cl)cc2)n1 | 22.6% | -18.8% | 41.2% | 29.2% | 30.8% | 28.4% |

| Compound | growth inhibition [1] | growth inhibition [2] | growth inhibition [3] | growth inhibition [4] | growth inhibition [5] | growth inhibition [6] |
| --- | --- | --- | --- | --- | --- | --- |
| O=C(O)C(NCCCNC(C(=O)O)c1ccccc1)c1ccccc1 (stereo not drawn) | 22.4% | 14.2% | 22.6% | 37.6% | 21.7% | 19.1% |
| COc1cc(Br)cc(OC)c1Oc1cc(OC)c(OC)c(OC)c1Br | 45.8% | 12.4% | 36% | 2.4% | 10.8% | 24.9% |
| O=[N+]([O-])c1ccc2nc(C(F)(F)F)cc(Cl)c2c1 | 7.35% | 5.3% | 2% | -66.9% | -1.1% | -9.75% |
| C[N+](C)(C)C(Cc1c[nH]c(=S)[nH]1)C(=O)O (stereo not drawn) | -14.9% | -44.4% | -31.1% | 9.45% | -8.4% | -20.4% |
| CCCC(=O)Nc1ccc(N=Nc2ccccc2)cc1 | 8.15% | 43.4% | 58.3% | -15.9% | 46.1% | 57.5% |
| COc1ccc(C=O)c(C(=O)O)c1OC | -7.7% | -52.9% | -2.8% | 17.2% | -20.2% | -3.7% |
| O=[N+]([O-])c1ccc(P(=O)(Nc2ccc3ccccc3c2)Nc2ccc3ccccc3c2)cc1 | 34.5% | 15.2% | 15.5% | 0.2% | 13.1% | 46.5% |
| CCOC(=O)C1=C(C(=O)c2ccc(C)cc2)C(c2c(Cl)cccc2Cl)C(C(=O)c2ccc(C)cc2)=C(C(=O)OCC)N1 | 18.4% | 21.1% | 37.8% | 44.5% | 54.9% | 38% |
| c1ccc(-c2nc3ncncc3[nH]2)cc1 | 7% | -10.3% | -7.65% | -13.8% | -3.45% | -5.6% |
| COc1cc2cc(C)c(C)cc2cc1OC | -5.8% | 13.7% | -4% | -22.9% | -21.9% | 5.65% |
| Cc1ccc(S(=O)(=O)n2cnc(CC(NC(=O)C3CCC(=O)N3C(=O)OCc3ccccc3)C(=O)N3CCCC3C(=O)NN)c2)cc1 (stereo not drawn) | -38.9% | -43.1% | -30.8% | -9.95% | -30.9% | -18.2% |
| Cc1c2oc3c(C)ccc(C(=O)NC4C(=O)NC(C(C)C)C(=O)N5CCCC5C(=O)N(C)CC(=O)N(C)C(C(C)C)C(=O)OC4C)c3nc-2c(C(=O)NC2C(=O)NC(C(C)C)C(=O)N3CCC3C(=O)N(C)CC(=O)N(C)C(C(C)C)C(=O)OC2C)c(N)c1=O (stereo not drawn) (I: TV[Aze][Sar][NMeV] / II: TVP[Sar][NMeV]; ester I:1-I:C, II:1-II:C; linker I:N-II:N via Actinocin(1to9); configuration not given here) | 90.3% (active) | 92.2% (active) | 92.5% (active) | 86.8% (active) | 89% (active) | 90% (active) |
| O=c1oc2ccc(Cl)cc2c(OCCO)c1Cl | -5.2% | 4.55% | -4.45% | -0.5% | -5.95% | -1.15% |
| CCOc1ccc(NC(=O)C2=C(C)NC(C)=C(C(=O)Nc3ccc(OCC)cc3)C2c2ccc(O)c(OC)c2)cc1 | -17.4% | 3% | -14.8% | -16.4% | 16% | -8.1% |
| O=[N+]([O-])c1ccc2c(c1)C(=Nc1ccc(Cl)cc1)c1ccccc1-2 | -0.95% | -8.6% | -8% | -32% | 24.1% | 5.45% |
| CC1CC(C)(C)OC(c2ccc(Cl)cc2)O1 (stereo not drawn) | 9.35% | -5.85% | -9.6% | -52.5% | -12.4% | -9.1% |
| COc1ccc(-c2nc(-c3cc4ccccc4oc3=O)cs2)cc1 | 13.1% | 13.6% | -12.1% | 7.7% | -18.4% | -35.1% |
| CCCC1SC(=S)N(c2ccc(Cl)cc2)C1=O (stereo not drawn) | 17.9% | 22.1% | 26.5% | 9.2% | -1.55% | 9.9% |
| CC(=O)OC1OC(COC(=O)c2ccccc2)C(OC(=O)c2ccccc2)C1OC(=O)c1ccccc1 (stereo not drawn) | -60.6% | -12.8% | -13.2% | -33.9% | -0.65% | 2.95% |
